Screens from PubChem.
This is a sample that favours compounds with a hit; in the whole collection about 7.9% have one here.
HT1080 IDH1KD tx – qHTS for induction of synthetic lethality in tumor cells producing 2HG: qHTS for the HT-1080-IDH1KD cell line | HT-1080 IDH1 knockdown viability, ATP luminescence, 48 h | Potency, µM (series often up to 46.1 µM), for the others: at the highest dose activity, negative = toxicity, usual class: cytotoxic | 360,000 compounds, 2% hits | AID 686971, 2013;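 also: 0% = DMSO wells and -100% = cell-free medium wells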
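After a 2 h attachment period, IDH1KD HT-1080 cells took pin-transferred compound for 48 h at 37 °C; ATP-based luminescence after 10 min room-temperature reagent incubation reported viability.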
KB-V1 MDR tox – qHTS assay for MDR1-selective chemotherapeutics: Primary screen using the drug-selected MDR subline cells KB-V1; KB-V1 MDR cells viability, CellTiter-Glo, 72 h; Potency, µM (doses to about 46.1 µM), most hits filed as cytotoxic; 400,000 compounds, 3.4% hits; also: % is scaled to controls: 0 for no effect and ±100 for the full control effect; nearly all actives have a fitted effect of over 60% in size
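Potencies derive from concentration-effect curves fitted to normalized luminescence (CellTiter-Glo) of KB-V1 cells treated for 72 h at 37 degrees C in phenol-red-free DMEM containing 10% FBS.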
SW480 rereplic – A quantitative high throughput screen for small molecules that induce DNA re-replication in SW480 colon adenocarcinoma cells; SW480 DNA re-replication, Hoechst DNA content imaging, 48 h; Potency, µM (top dose mostly 46.1 µM), for the others: top-dose re-replication activation, hits mostly activators; 340,000 compounds, 1.8% hits; AID 624297, 2012; also: % of control where 0% means no effect; nearly all actives have a fitted effect of over 55% in size
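Readout is total intensity of Hoechst-stained nuclei, excited at 405 nm and collected at 500-530 nm. Compound treatment lasted 48 hr at 37 C in 5% CO2 before staining.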
MCF10A rerep – A quantitative high throughput screen for small molecules that induce DNA re-replication in MCF 10a normal breast cells; MCF 10A DNA re-replication, Hoechst nuclear intensity, 48 h; Potency, µM (titrated, usually from 46.1 µM), without a hit: top-dose activity, positive = re-replication, actives largely listed as activators; 350,000 compounds, 2.9% hits; AID 624296, 2012; also: % of control where 0% means no effect; nearly all actives have a fitted effect of over 50% in size
KB-3-1 tox – qHTS assay for MDR1-selective chemotherapeutics: Primary screen using the parental adenocarcinoma cell KB-3-1; KB-3-1 viability, CellTiter-Glo ATP luminescence, 72 h; Potency, µM (highest dose often 46.1 µM), hits mostly cytotoxic; 400,000 compounds, 1.4% hits; also: % is scaled to controls: 0 for no effect and ±100 for the full control effect; nearly all actives have a fitted effect of over 60% in size
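Luminescent ATP read-out (CellTiter-Glo) measures survival of drug-naive KB-3-1 cells after 72 h compound exposure at 37 °C. Titration series was screened from lowest to highest concentration, with DMSO vehicle plates as background controls.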
HT1080NT lethal – qHTS for induction of synthetic lethality in tumor cells producing 2HG: qHTS for the HT-1080-NT fibrosarcoma cell line | 360,000 compounds, 1.6% hits | HT-1080-NT fibrosarcoma viability, CellTiter-Glo ATP luminescence, 48 h | Potency, µM (series often up to 46.1 µM), for inactives: at the highest dose activity, negative = less viability, actives largely listed as cytotoxic;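 also: NT is the 2HG producing partner of a matched IDH1 knockdown line; 0% = DMSO-treated cells and -100% = media-only wells without cells; nearly all actives have a fitted effect of over 55% in size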
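HT-1080-NT fibrosarcoma cells (2HG-overproducing), 750 cells/well in RPMI with 5% FBS, dosed after 2 h and incubated 48 h at 37C. CellTiter-Glo luminescence normalized to DMSO and no-cell wells; concentration-response curves fitted and classed.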
Numbers without * were called inactive; i = inactive; u = inconclusive; x = no result given; [ ] = remark or other dose. Calls follow the shape of the dose curve; as a rule, active = well fitted curve in the direction sought with a large enough effect; inconclusive = small, poorly fitted or top-dose-only effect, or another doubt; inactive = no such curve, though single readings can be large; an effect the other way counts as inactive or inconclusive. Potency is read from the fitted curve at half-maximal effect.

SMILES | HT1080 IDH1KD tx | KB-V1 MDR tox | SW480 rereplic | MCF10A rerep | KB-3-1 tox | HT1080NT lethal
Cc1ccc(NC(=O)C(Nc2ccccc2)c2ccccc2)cc1 (centres undefined) | 15% | i | -9% | 0% | i | 25%
Cc1ccc(C(=O)Nc2ccccc2C(=O)O)cc1S(=O)(=O)Nc1ccc(Br)cc1 | -11% | i | -15% | u | i | -26%
CN(C)Cc1c[nH]c2nc[nH]c(=O)c12 | 9% | i | -1% | 2% | i | 10%
CC1CCN(C(=O)CN(C)S(=O)(=O)c2cccc3nsnc23)CC1 | 2% | 23µM* | -3% | 1% | i | -2%
Cc1cc(C)cc(-n2c(C)cc(/C=C3\C(=N)N4N=C(CC(C)C)SC4=NC3=O)c2C)c1 | 9% | 21µM* | 2% | 18µM* | u | 1%
COc1ccc(C(=O)c2ccc(CC#N)s2)cc1 | u | u | 6% | -2% | u | u
COc1ccc(NC(=O)/C=C/c2ccc(S(=O)(=O)N3CCOCC3)cc2)cc1 | 1% | u | -10% | -5% | i | 9%
CCC(=O)N(C(=O)CC)N1CCN(c2ccncc2S(=O)(=O)N2CCCCC2)CC1 | -1% | i | 0% | 5% | 0.029µM* | 3%
CC(C)(C)OC(=O)NCCC(=O)N/N=C/c1cccc2nccnc12 | -10% | i | -7% | 14% | i | -11%
CCCN1Cc2cccc(C(=O)NCCc3ccccc3)c2C1=O | 0% | u | -2% | -2% | i | 12%
CN(Cc1ccccc1)S(=O)(=O)c1ccc(NC(=S)NC(=O)C2CCCC2)cc1 | 8.9µM* | 4.1µM* | 3.3µM* | 15µM* | 6.5µM* | 7.1µM*
CCOC(=O)C1CCN(S(=O)(=O)c2cc3c4c(c2)CC(=O)N4CCC3)CC1 | x | i | x | x | i | x
CC(C)c1nc2ccc(C(=O)NC(C)c3ccccc3)cc2o1 (centres undefined) | x | i | x | x | i | x
CC1(C)C2CCC1(CS(=O)(=O)NCc1ccc(S(N)(=O)=O)cc1)C(=O)C2 (centres undefined) | 10% | i | -13% | -4% | i | 8%
CC1(C)CC(NC(=O)c2coc(=O)c(Br)c2)CC(C)(C)N1 | 5% | i | u | 18µM* | 16µM* | 10%
NC(=O)N1CCC2(CC1)NC(=O)N(c1ccccc1)N2 | 6.5µM* | i | -52% | 0%[9.22 µM] | i | 10µM*
CCCOc1ccc(C(=O)NNC(=S)NC(=O)CC)cc1 | 10µM* | u | u | 16µM* | 13µM* | u
COc1ccc(S(=O)(=O)N2CCN(C(=O)NC3CCCCC3)CC2)cc1OC | -1% | 16µM* | 1% | 4% | i | -2%
CCOCCCNC(=O)C(NC(=O)C1CCC(C)CC1)C(C)C (centres undefined) | x | i | x | x | i | x
COCc1c(C(=O)OCC(=O)NCc2ccco2)oc2ccccc12 | 0% | i | -2% | -2% | i | -7%
COc1ccc(-c2coc3c(C(=O)NCc4ccccc4)cccc23)c(C)c1 | u | u | x | x | i | u
CC(C)c1ccc(-c2csc3ncnc(N4CCN(C)CC4)c23)cc1 | 21µM* | i | 5% | u | i | 16µM*
Cc1ccc(Cl)cc1OCC(=O)NCCOC(=O)Nc1sc(=S)n(C)c1C | 0% | 13µM* | 2% | 17% | u | -5%
COC(=O)c1scc(C)c1NC(=O)/C=C/C(=O)O | 5% | i | -19% | -3% | i | 5%
CCOC(=O)C1=C(C)NC2=C(C(=O)CC(c3ccc(OC)c(OC)c3)C2)C1c1ccc(C)o1 (centres undefined) | -3% | 18µM* | -5% | 4% | i | -4%
SMILES | HT1080 IDH1KD tx | KB-V1 MDR tox | SW480 rereplic | MCF10A rerep | KB-3-1 tox | HT1080NT lethal
Cc1ccc(C)c(CC(=O)N2CCCCC2c2cc(C(=O)Nc3ccc(F)c(Cl)c3)no2)c1 (centres undefined) | -29% | i | x | x | i | u
C[C@@H]1CC=C[C@H]2[C@H]1C(=O)N(Cc1ccccc1)[C@H]2c1ccc(-c2ccoc2)cc1F | -18% | i | 3% | 18µM* | i | u
O=C1C=CC(=Nc2ccc3c(c2)Cc2cc(F)ccc2-3)O1 | 2% | x | u | 1% | x | -5%
O=C(CSc1ccc(Cl)cc1)N/N=C/c1ccc([N+](=O)[O-])o1 | -30% | i | 21µM* | 9.2µM* | i | -25%
CC(=O)NCCc1csc(-c2ccccc2)n1 | 0% | i | u | 6.5µM* | i | 10%
N#Cc1ccccc1NC(=O)CNc1ccccc1N1CCCCC1 | u | 21µM* | 0% | u | i | u
Cc1[nH]c2ccccc2c1/C=C/c1nc2ccccc2c(=O)n1-c1ccc([N+](=O)[O-])cc1 | 2% | u | -4% | 11% | i | -6%
COc1ccccc1NC(=O)C1CC(C(C)C)OC1=O (centres undefined) | 23% | i | -44% | u | i | u
COc1ccc(Cn2c(SCc3ccc(C(=O)NC4CCCC4)cc3)nc3ccncc32)cc1 | x | i | x | x | i | x
CCCN(CCC)S(=O)(=O)c1ccc(C(=O)Nc2nc3c(s2)CCc2ccccc2-3)cc1 | u | i | 21% | -8% | 9.2µM* | 18µM*
Cn1c(Cc2cccs2)nnc1SCc1nc2ccccc2[nH]1 | -2% | i | 0% | 3% | i | -7%
Cc1cnc(C(=O)Nc2ccc(N3CCN(C(=O)OC(C)(C)C)CC3)cc2)cn1 | u | i | u | u | 5.8µM* | u
CCOC(=O)N1CCN(C(=O)c2ccc3c(=O)n(Cc4ccc(Cl)cc4)c(=S)[nH]c3c2)CC1 | -21% | 13µM* | -4% | u | 23µM* | -2%
COC(=O)c1cc(-c2cc(OC)ccc2OC)nc2c1c(=O)n(C)c(=O)n2Cc1ccccc1 | 9% | u | 2.3µM* | 6.5µM* | i | 11%
Cc1cc(/C=C(\C#N)C(=O)Nc2ccccc2)c(C)n1-c1ccc(F)cc1 | x | i | x | x | i | x
COc1ccc(Br)cc1C1=CC(=O)C[C@H](c2ccc(F)cc2)C1 | -23% | 16µM* | x | x | i | -17%
CN(C)c1ccc(C(C(=O)NCC2CCCO2)N(C(=O)c2snc(C(N)=O)c2N)c2ccccc2)cc1 (centres undefined) | 11% | i | -19% | u | i | 11%
Cc1cccc(NC(=O)CN2CCN(C(=O)CNC(=O)c3ccc(-c4ccccc4)cc3)CC2)c1C | 10µM* | u | x | x | i | u
